# From PubChem BioAssay AID2023 (NMMLSC, 2009)
# About 1,100 (0.34%) of roughly 320,000 compounds were called active.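 How the source made its calls: active means GFP response vs DMSO above a set limit, about the screen mean plus 3 SD (cut at about 150% in these data); inconclusive means under 70 cell events counted for the yeast strain; inactive means the rest.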 For the sample, actives were picked, then their nearest neighbours and some compounds at random.
# Experiment: TOR pathway LAP4-GFP level changes – S. cerevisiae, multiplex flow cytometry, MLPCN library, primary screen (AID 2023)
# Details: 3 h, at 10 µM, stronger effect = higher value
row,SMILES,GFP response vs DMSO
1,O=C1NC(=O)N(Cc2ccco2)C(=O)/C1=C\c1ccc(-c2ccc(F)cc2)o1,182% (active)
2,NCCc1c[nH]c2ccc(O)cc12,307% [may fluoresce violet] (active)
3,C/C(CCc1c[nH]c2ccccc12)=N\O,102% (inactive)
4,O=C1NC(=O)N(Cc2ccco2)C(=O)/C1=C\c1cccn1CCOc1ccccc1,111% (inactive)
5,O=C1NC(=O)N(CCc2ccc(F)cc2)C(=O)/C1=C/C=C/c1ccccc1,111% (inactive)
6,COc1ccc(N2C(=O)/C(=C/c3ccco3)C(=O)NC2=S)cc1,170% (active)
7,COc1ccc(CN2C(=O)NC(=O)/C(=C\c3ccc(OC)c(OC)c3OC)C2=O)cc1,109% (inactive)
8,Cc1cccc2c(CCN)c[nH]c12,105% (inactive)
9,CC1CCC(N(C)C2CCN(C)CC2)CC1 (stereo not given),94.4% (inactive)
10,COc1cccc(N2C(=O)NC(=O)/C(=C\c3cn(C)c4ccccc34)C2=O)c1,104% (inactive)
11,Cc1ccc(S(=O)(=O)N(C)c2ccc(C(=O)NCC3(N(C)C)CCCCC3)cc2)cc1,91.7% (inactive)
12,O=C(Cc1ccccc1)N1CCN(C2CCCCCC2)CC1,95.7% (inactive)
13,CNCC[C@H](Oc1ccc(C(F)(F)F)cc1)c1ccccc1,106% (inactive)
14,CN(C)C(=O)NC(O)C(Cl)(Cl)Cl (stereo not given),108% (inactive)
15,COc1ccc(C2N3CC(C)(C)CN23)cc1 (stereo not given),95% [median GFP as percent of DMSO wells] (inactive)
